Shown are actives, neighbours in structure and some others; about 2.2% of the full set was active somewhere.
CRFBP-R2 agonist = CRF-BP/CRF-R2 complex agonism. HEK293 CRF-R2/CRF-BP, calcium dye fluorescence (FLIPR); percent of saturating CRF peptide response. AID 588473. activation, % at 13.2 µM. 350,000 compounds, 0.46% hits;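 active means activation of at least 50%, plus an integration ratio under a set limit after plate pattern correction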
Cardiac RTF inh = cardiac RTF calcium desensitization. P19429+P45379. IANBD-labeled cardiac RTF, Ca2+ fluorescence. inhibition, % at 7.15 µM. 340,000 compounds, 0.12% hits;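 active means inhibition above the mean inhibition of all tested compounds plus 3 SD, cut at about 17% in these data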;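 further: assay run at fixed EC70 calcium of 1.6 mM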
Myeloid diff 2 = compounds promoting myeloid differentiation. calls only at 10 µM. ER-HoxA9 myeloid progenitors, lysozyme-GFP differentiation, flow cytometry. 360,000 compounds, 1% hits;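 active means normalized GFP-positive differentiation at or above the plate's own cutoff, the solvent-only control mean plus 3 SD; inconclusive means no clear call, values can overlap the other calls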;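 further: cells exposed to compound for four days before flow analysis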
cardiac RTF act = increases calcium sensitivity of human cardiac regulated thin filaments; P19429+P45379; IANBD-labeled TnC RTF fluorescence at EC20 calcium; 0% EC20 calcium, 100% full calcium; activation, % at 7.2 µM; 340,000 compounds, 0.24% hits;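 active means activation above the mean over all tested compounds plus 3 SD, cut at about 30% in these data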;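 further: rise in fluorescence read as greater calcium sensitivity of cardiac thin filaments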
CRFBP-R2 block = antagonists of CRF-binding protein/CRF-R2 receptor complex; HEK293 CRF-R2/CRF-BP, CRF-induced calcium fluorescence; inhibition, % at 11.8 µM; 350,000 compounds, 0.59% hits; AID 588475;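 active means inhibition of the ligand-induced calcium signal above about 50% at the single tested concentration, limit read from the data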
Large screens that a line does not name were inactive.

COc1ccccc1C(=O)NC(=O)Cn1nc(C)c([N+](=O)[O-])c1C	none
NC1=NC(=O)/C(=C/c2ccccc2OS(=O)(=O)c2ccc3ccccc3c2)S1	none
O=C1N/C(=N\S(=O)(=O)c2ccccc2)S/C1=C\c1cc([N+](=O)[O-])ccc1O	CRFBP-R2 agonist 55
O=[N+]([O-])c1cccc(-c2n[nH]c(=S)n2Cc2ccccc2)c1	none
Cc1ccc(C(=O)NCC(=O)OC2CCCCC2=O)cc1C (stereo not drawn)	none
CC1(C)N=C(N)N=C(N)N1c1ccc(F)cc1F	Myeloid diff 2 active
O=C1NC(=O)C2(N1)C(=O)c1cccc3cccc2c13 (stereo not drawn)	CRFBP-R2 agonist 85 (no result: Cardiac RTF inh, cardiac RTF act)
O=C(NCc1cccs1)Nc1cccs1	none
O=c1cc(-c2ccccc2)oc2cc(O)ccc12	none
CN(C)c1ccc(N=Cc2ccco2)cc1	Myeloid diff 2 active
COc1ccc2nc(SCC(N)=O)cc(C)c2c1	none
CCc1cc(C(=O)OC)c(NC(=O)CCC(=O)O)s1	none
CCCCCCCC(=O)C(C)C(=O)N(C)[C@H](Cc1ccc(OC)cc1)C(=O)N(C)[C@H](C(N)=O)C(C)C (stereo partly drawn)	none
COc1ccc(-c2cc3ccccc3[nH]2)cc1	CRFBP-R2 block 60
CCOC(=O)NC(=O)CSc1nc(C)cc(C(F)(F)F)c1C#N	Myeloid diff 2 active
CC(C)c1ccccc1NC(=O)COC(=O)Cc1c[nH]c2ccccc12	none
CC(C)(C)n1ncc2c(=O)n(Cc3ccc(Cl)c(Cl)c3)cnc21	Myeloid diff 2 active
CCOC(=O)c1c(C)[nH]c(C)c1C(=O)COC(=O)/C=C/c1ccc(OC(F)F)cc1	Myeloid diff 2 active
Cc1ccc(Cn2cccc(-c3nc4ccccc4s3)c2=O)cc1	none
CCOP(=O)(OCC)c1nc(-c2ccccc2)oc1N1CCCCC1	none
CC(C)(C)C(=O)NC(=S)NNC(=O)c1ccc(-c2ccccc2)cc1	CRFBP-R2 agonist 163, Myeloid diff 2 active
CCOc1ccccc1C(=O)N(Cc1ccccc1)Cc1cc2cc3c(cc2[nH]c1=O)OCCO3	Myeloid diff 2 active
CCCN1CCc2c(sc(NC(=O)c3ccc(S(=O)(=O)N4CCCC4)cc3)c2C(N)=O)C1	CRFBP-R2 agonist 62, Myeloid diff 2 active
CC1CC(C)CN(C(=O)c2cccc(S(=O)(=O)NCc3ccccc3)c2)C1 (stereo not drawn)	none
COc1cc(-c2cc(-c3ccc(N)cc3)[nH]c(=O)c2C#N)cc(OC)c1OC	Myeloid diff 2 active
Cc1ccc(S(=O)(=O)NC2=NCN(C3CCN(Cc4ccccc4)CC3)CN2)cc1	CRFBP-R2 block 109
COC(=O)C1C(c2ccccc2)C(C(=O)OCc2ccco2)C1c1ccccc1 (stereo not drawn)	CRFBP-R2 block 59
CCCc1nc2ccc(C)cn2c1Cc1ccc(OC)cc1C	none (no result: CRFBP-R2 agonist, Cardiac RTF inh, cardiac RTF act, CRFBP-R2 block)
CCN(CC)CCNc1ccc(CO)c2sc3ccccc3c(=O)c12	Myeloid diff 2 inconclusive
CCOC(=O)/C=c1\s/c(=C\c2ccc(C(=O)OC)cc2)c(=O)n1CC(=O)Nc1ccccc1	none
CCCCN(c1ccc(C(=O)OC)cc1)S(=O)(=O)c1ccccc1	CRFBP-R2 block 62.8
Cc1nn(C)c(C(=O)NC(=S)Nc2ccccc2Br)c1Cl	CRFBP-R2 agonist 93
COc1cc(/C=C/C(=O)CC(=O)/C=C/c2ccc(O)c(OC)c2)ccc1O	CRFBP-R2 agonist 214.3, cardiac RTF act 56.9
CCOc1cccc(C2C(C(=O)c3ccc(C)o3)=C(O)C(=O)N2c2nccs2)c1 (stereo not drawn)	CRFBP-R2 agonist 159
COc1ccc(NC(=O)CCN2C(=O)C3CC=CCC3C2=O)cc1S(=O)(=O)N1CCCCC1 (stereo not drawn)	none
CC(=O)NC(=S)Nc1ccc(S(=O)(=O)N2CCOCC2)cc1	none
CCC(CC)C(C(=O)NCc1ccccc1)N1CCN(C(=O)C2CCCO2)CC1 (stereo not drawn)	none (no result: CRFBP-R2 agonist, Cardiac RTF inh, cardiac RTF act, CRFBP-R2 block)
CCCN(CCC)S(=O)(=O)c1ccc(C(=O)OCCN2C(=O)c3cccc4c(N5CCOCC5)ccc(c34)C2=O)cc1	CRFBP-R2 agonist 114, Myeloid diff 2 inconclusive, cardiac RTF act 52

Source: PubChem (several laboratories)
